The values that follow come from PubChem BioAssay (NCATS).

Inconclusive results are not listed. Active and inactive are the calls of the source. Calls follow the shape of the dose curve; as a rule, active = well fitted inhibition curve with a large enough effect in the repeat runs; inconclusive = weak or mixed curves; inactive = flat fitted curve, though single readings scatter.
Potency is read from the fitted curve at half-maximal effect.

Chain of Cytochrome P450 2D6 (Homo sapiens) (P10635 whole entry, looked up): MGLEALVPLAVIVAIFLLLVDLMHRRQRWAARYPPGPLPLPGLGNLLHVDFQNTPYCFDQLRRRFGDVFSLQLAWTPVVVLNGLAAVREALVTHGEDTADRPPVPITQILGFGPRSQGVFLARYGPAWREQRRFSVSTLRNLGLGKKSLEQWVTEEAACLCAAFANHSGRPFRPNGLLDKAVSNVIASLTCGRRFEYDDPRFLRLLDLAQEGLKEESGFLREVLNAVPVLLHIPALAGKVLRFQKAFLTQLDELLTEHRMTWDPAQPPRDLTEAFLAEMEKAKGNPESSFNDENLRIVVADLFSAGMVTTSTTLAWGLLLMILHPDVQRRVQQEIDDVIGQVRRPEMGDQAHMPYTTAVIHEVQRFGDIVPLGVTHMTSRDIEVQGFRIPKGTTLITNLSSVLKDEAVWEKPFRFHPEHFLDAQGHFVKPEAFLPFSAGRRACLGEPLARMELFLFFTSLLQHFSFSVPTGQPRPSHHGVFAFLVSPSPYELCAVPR

The target of this test is Cytochrome P450 2D6 (Homo sapiens) (UniProt P10635). The test can be described thus: Cytochrome P450 family 2 subfamily D member 6 (CYP2D6) small molecule antagonists: luciferase biochemical (cell-free) qHTS assay (AID 1645840). Also: nearly all actives have a fitted effect of over 55% in size. As to conditions: P450-Glo CYP2D6 enzyme, luciferin luminescence, 1 h; series mostly up to 57.4 µM. The method, then:
National Center for Advancing Translational Sciences [NCATS] Assay Overview: Cytochrome P450 (CYP) enzymes are membrane-bound hemeproteins that play a key role in metabolism of drugs and xenobiotics. Assaying the effect of chemicals on CYP isozymes is useful to minimize the adverse drug reactions and toxicities in drug development process. Chemical compounds were tested for their effect on CYP enzyme activities by using P450-Glo (TM) screening systems (Promega Corporation, Madison, WI). These systems provide a luminescent method containing proluciferin substrates and are converted to luciferin products by CYP isozymes. The luciferin products formed are detected with a luciferin detection reagent, and the amount of light produced is proportional to CYP activity. P450-Glo (TM) CYP2D6 screening system (Catalog. No. V9890) was used to detect the compounds that interfere in CYP2D6 activity.
Assay Protocol Summary: Two ul of enzyme-substrate mix was dispensed into medium binding white/solid 1536-well plates (Greiner Bio-One North America Inc., Monroe, NC) using a Flying Reagent Dispenser (FRD, Aurora Discovery, San Diego, CA). […] The assay plates were incubated at room temperature for 10 min. Then 2 ul of NADPH regeneration solution was added to each well of the assay plates using an FRD and incubated at room temperature for 1 h. The reaction was stopped by adding 4 ul of detection reagent using an FRD and after 20 min incubation at room temperature, the luminescence signal was measured using a ViewLux plate reader (Perkin Elmer, Shelton, CT). Data were expressed as relative luminescence units.
Background: Quantitative high-throughput screening tests each substance at several concentrations.
Consider `COC(=O)C1=CCCN(C)C1`, for which the Potency entry is “inactive”.
With `O=C(O)Cc1ccccc1`, the Potency is 15.5 µM (active).
Turning to `C[C@H](CN1CCOCC1)C(C(=O)N1CCCC1)(c1ccccc1)c1ccccc1`, the Potency is 38.6 µM (active).
Consider `Cc1nnc2n1-c1sc(CCc3ccc(CC(C)C)cc3)cc1C(c1ccccc1Cl)=NC2C` (stereo not given), for which the Potency was 27.5 µM (active).
Under `CC(C)=C[C@@H]1[C@@H](C(=O)OCc2coc(Cc3ccccc3)c2)C1(C)C` stands “inactive”; under `CN1CCC(N(Cc2ccccc2)c2ccccc2)CC1`, 0.11 µM (active).
Take `CCN(CC)CCOC(=O)C(C)(c1ccccc1)c1ccccc1`: the Potency was 1.38 µM (active).
Consider `c1cc2c(c(N3CCNCC3)c1)OCCO2`, for which the Potency result is “inactive”.
For the compound `Nc1ccc(N)cc1`, the Potency was 3.09 µM (active).
For the compound `Clc1ccc(C(OCCN2CCCCC2)c2ccccc2)cc1` (stereo not given), the Potency is 0.049 µM (active).
Regarding `C[C@]12CC[C@H]3[C@@H](CCC4=CC(=O)CC[C@@H]43)[C@@H]1CC[C@@H]2O`, the Potency entry was “inactive”.
Then `O=C(CCCCl)c1ccc(F)cc1`, with “inactive”; and `CC(CC(C(N)=O)(c1ccccc1)c1ccccc1)N(C)C` (stereo not given), with 7.76 µM (active); and `CCCOC(=O)Cc1ccc(OCC(=O)N(CC)CC)c(OC)c1`, with “inactive”.
`COc1cc(N)c(Cl)cc1C(=O)NC1CN2CCC1CC2` (stereo not given): the Potency is 15.5 µM (active).
For the compound `CCCC[N+]1(C)[C@@H]2CC(OC(=O)[C@H](CO)c3ccccc3)C[C@H]1[C@@H]1O[C@@H]12` (stereo not given in full), the Potency is 2.75 µM (active).
As for `CC[n+]1c(-c2ccccc2)c2cc(N)ccc2c2ccc(N)cc21`, the Potency was 3.47 µM (active).
As to `Oc1c(Br)cc(Br)cc1Br`, the Potency result is “inactive”.
For the compound `CCC(=O)O[C@H]1CC[C@H]2[C@@H]3CCC4=CC(=O)CC[C@]4(C)[C@H]3CC[C@]12C`, the Potency is 16.9 µM (active).
`Sc1ccccc1Cl`: the Potency result was “inactive”.
As to `CNC(=O)Oc1cccc2ccccc12`, the Potency entry is “inactive”.
Regarding `O=C(N[C@H]1N=C(c2ccccc2F)c2cccc3c2N(CC3)C1=O)c1cc2ccccc2[nH]1`, the Potency entry was “inactive”.
For the compound `COc1cc(CC(C)N)c(OC)cc1Br` (stereo not given), the Potency was 29.2 µM (active).
For the compound `CCN(CC)Cc1nccn1-c1ccc([N+](=O)[O-])cc1C(=O)c1ccccc1Cl`, the Potency is 1.95 µM (active).
Under `COCC(=O)N(c1c(C)cccc1C)C(C)C(=O)OC` (stereo not given) stands “inactive”; under `CC(C)(C)OC(=O)c1ncn2c1[C@@H]1CCCN1C(=O)c1c(Br)cccc1-2`, “inactive”.
Turning to `O=C(CCCN1CCC(n2c(=O)[nH]c3ccccc32)CC1)c1ccc(F)cc1`, the Potency was 6.92 µM (active).
As to `CCN(CC)C(C)C(=O)c1ccccc1` (stereo not given), the Potency result is “inactive”.
On to `CN1[C@@H]2CC[C@H]1CC(OC(=O)c1cc(Cl)cc(Cl)c1)C2` (stereo not given in full), for which the Potency is 0.0436 µM (active).
Then `CN(C)CCc1c[nH]c2ccc(O)cc12`, with 31 µM (active).
Turning to `CCOC(=O)NC(O)C(Cl)(Cl)Cl` (stereo not given), the Potency entry is “inactive”.
With `COc1ccc(OC)c(CC(C)N)c1` (stereo not given), the Potency was 6.05 µM (active).
As for `CCc1ccc(C2CCNCC2)cc1`, the Potency was 0.347 µM (active).
For the compound `C[C@]12C=CC(=O)C=C1CC[C@@H]1[C@@H]2CC[C@@]2(C)[C@H]1CC[C@]2(C)O`, the Potency result was “inactive”.
`CC(C)[N+](C)(CCC(C(N)=O)(c1ccccc1)c1ccccc1)C(C)C`: the Potency is 1.95 µM (active).
With `Oc1ccc([C@H]2CNCc3c2ccc(O)c3O)cc1O`, the Potency entry was “inactive”.
Then `Cc1cccc(Cc2cnc[nH]2)c1C`, with 0.871 µM (active); and `COc1ccc(C(=O)N2CCCC2=O)cc1`, with “inactive”; and `Cc1c(Cl)c(=O)oc2cc(OP(=O)(OCCCl)OCCCl)ccc12`, with 1.55 µM (active).
For the compound `CC1COC2(c3ccccc3Cl)c3cc(Cl)ccc3NC(=O)CN12` (stereo not given), the Potency was 11 µM (active).
